Only some compounds are listed: those with a hit (about 3.7% of all), similar ones and a draw of the others.
GLP1R inv ag: acts as inverse agonist at human GLP-1 receptor; hit rate 1.6% among 410,000; Potency, µM (highest dose often 38.3 µM), for the others: top-dose activity change, negative = inhibition, actives largely listed as inhibitors; HEK293 GLP-1R CRE-luciferase, luminescence, 24 h; GLP-1R form is constitutively active; P43220; AID 624417; note: % is set by controls: 0 for no effect and ±100 for the full control effect; nearly all actives have a fitted effect of over 55% in size
Target sequence (P43220 whole entry, looked up): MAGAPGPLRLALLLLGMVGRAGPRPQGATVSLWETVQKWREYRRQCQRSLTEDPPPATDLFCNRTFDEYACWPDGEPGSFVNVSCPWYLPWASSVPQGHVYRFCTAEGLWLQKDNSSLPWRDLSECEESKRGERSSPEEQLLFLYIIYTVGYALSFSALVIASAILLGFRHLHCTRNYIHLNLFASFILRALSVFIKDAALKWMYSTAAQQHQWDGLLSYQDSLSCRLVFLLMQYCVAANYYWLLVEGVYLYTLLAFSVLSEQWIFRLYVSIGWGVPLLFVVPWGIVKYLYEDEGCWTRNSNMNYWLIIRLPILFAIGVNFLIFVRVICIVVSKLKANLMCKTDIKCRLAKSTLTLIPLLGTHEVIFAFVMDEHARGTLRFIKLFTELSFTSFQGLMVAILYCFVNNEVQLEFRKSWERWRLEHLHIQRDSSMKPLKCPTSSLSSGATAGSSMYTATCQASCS
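Inverse agonism was detected as reduced cAMP-driven luciferase luminescence after 24 h compound treatment. The cells were HEK293 clones expressing constitutively active human GLP-1R with the reporter. Reporter-only and GPR119 cell lines served as counterscreen controls.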
ATXN2 expr inh: inhibitors of ATXN2 expression; HEK-293 ATXN2-luciferase reporter, luminescence, 24 h; Potency, µM (titrated, usually from 57 µM), without a hit: at the top dose activity change, negative = inhibition, usual class: inhibitors; hit rate 0.72% among 360,000; note: % is set by controls: 0 for no effect and ±100 for the full control effect; nearly all actives have a fitted effect of over 55% in size
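qHTS (up to 57 uM final) was run with 24 h compound exposure of reporter cells at 37 °C. Each well was multiplexed: SteadyGlo luminescence measured ATXN2-luciferase expression after a fluorogenic Gly-Phe-AFC viability readout (25 uM final).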
TGFb inhibitor: inhibitors of TGF-b signaling. Potency, µM (series often up to 46.1 µM), for inactives: at the top dose activity, negative = inhibition, most hits filed as inhibitors. AID 588855. HepG2 CAGA-GFP TGF-b/SMAD3 reporter, GFP fluorescence, 18 h; TGF-beta stimulated, 500 pg/mL final. hit rate 1.2% among 410,000; note: % is set by controls: 0 for no effect and ±100 for the full control effect; nearly all actives have a fitted effect of over 65% in size
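Using HEPG2 CAGA-GFP reporter cells at 1000 cells/well, we pinned test compounds, stimulated with recombinant TGF-beta (500 pg/mL final) and measured total well GFP after 18 h.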
S2 tox: viability counter-screen for ATXN expression inhibitors. S2 cells (HEK-293 line with an ATXN2-luciferase reporter) viability, CellTiter-Fluor protease fluorescence, 24 h. Potency, µM (series often up to 56.7 µM), most hits filed as cytotoxic. hit rate 0.49% among 400,000. AID 651635; note: nearly all actives have a fitted effect of over 40% in size
GLP1R ag: activates the human GLP-1 receptor | Potency, µM (doses to about 45.6 µM), for inactives: top-dose activation, hits mostly activators | AID 624172 | P43220 | hit rate 0.007% among 380,000 | HEK293 GLP-1R CRE-luciferase, luminescence, 4-6 h; cells express a hypersensitive GLP-1R form; note: % of control where 0% means no effect
HepG2 tox-1: kills HepG2 cells in TGF-b inhibitor counter-screen | AID 588856 | Potency, µM (titrated, usually from 46.1 µM), for inactives: at the highest dose activity change, negative = cytotoxicity, usual class: cytotoxic | HepG2 CAGA-GFP viability, ATP luminescence, 18 h | hit rate 0.76% among 410,000
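HepG2 CAGA-GFP cells (1000/well, DMEM with 1% FBS) received compound, then TGF-beta at 500 pg/mL final, and were incubated 18 hours at 37 degrees C. Viability was read by CellTiter-Glo luminescence. Media-only wells were set as complete cell-killing and DMSO as no toxicity.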
TGFb CAGA inh: TGF-b pathway inhibition, cherry-pick retest; shares compounds with TGFb inhibitor; HepG2 CAGA-GFP TGF-b reporter, GFP fluorescence, 18 h; cells stimulated with TGF-beta, 500 pg/mL; Potency, µM (top dose mostly 46.1 µM), inactives show top-dose activity, negative = inhibition, actives largely listed as inhibitors; hit rate 63% among 1,600; note: % is set by controls: 0 for no effect and ±100 for the full control effect; nearly all actives have a fitted effect of over 65% in size
HepG2 tox-2: HepG2 cytotoxicity, TGF-b inhibitor counterscreen; shares compounds with TGFb inhibitor; HepG2 CAGA-GFP viability, ATP luminescence, 18 h; cells stimulated with TGF-beta, 500 pg/mL; Potency, µM (series often up to 46.1 µM), inactives show top-dose activity, negative = cytotoxicity, most hits filed as inhibitors; hit rate 27% among 1,600; AID 720535; note: % is set by controls: 0 for no effect and ±100 for the full control effect; nearly all actives have a fitted effect of over 70% in size
CCL64 TGFb inh: TGF-b inhibition, CCL64 orthogonal assay. Potency, µM (titrated, usually from 46.1 µM), for the others: at the highest dose activity, negative = inhibition, hits mostly inhibitors. hit rate 41% among 1,600. shares compounds with TGFb inhibitor. CCL64 CAGA-GFP reporter, TGF-b stimulated, GFP fluorescence, 18 h; note: nearly all actives have a fitted effect of over 65% in size
TGFb COP inh: TGF-b inhibition validated with COP promoter | AID 720537 | hit rate 3% among 1,600 | shares compounds with TGFb inhibitor | HepG2 COP-GFP TGF-b reporter, GFP fluorescence, 18 h; cells stimulated by added recombinant TGF-beta | Potency, µM (series often up to 46.1 µM), without a hit: at the highest dose activity, negative = inhibition, usual class: inhibitors; note: nearly all actives have a fitted effect of over 70% in size
* hit, by the source's call; [ ] = remark or other dose. Calls come from the whole dose curve; as a rule, active = well fitted curve in the direction sought with a large enough effect; inconclusive = small, poorly fitted or top-dose-only effect, or another doubt; inactive = no such curve, though single readings can be large; an effect the other way counts as inactive or inconclusive. Potency is the fitted concentration of half-maximal effect.

For Cc1sc2ncnc(N3CCC(C(=O)N(C)CC(=O)Nc4ccc(Cl)c(C(F)(F)F)c4)CC3)c2c1C the results were GLP1R inv ag 2.5µM*, ATXN2 expr inh inconclusive, TGFb inhibitor 11µM*, S2 tox inconclusive, GLP1R ag 11%, HepG2 tox-1 -8%, TGFb CAGA inh 5.2µM*, HepG2 tox-2 inconclusive, CCL64 TGFb inh 9.2µM* and TGFb COP inh 59%.
CC1(C(=O)NCc2ccc3c(c2)OCO3)CCN1Cc1csc2ccccc12 (stereo not drawn) was read as GLP1R inv ag inconclusive, ATXN2 expr inh inconclusive, TGFb inhibitor 11µM*, S2 tox inactive, GLP1R ag 14%, HepG2 tox-1 -34%, TGFb CAGA inh 16µM*, HepG2 tox-2 23µM*, CCL64 TGFb inh 3.7µM* and TGFb COP inh 44%.
`Clc1ccccc1Nc1nc(-c2ccncc2)nc2ccccc12` gave GLP1R inv ag inconclusive, ATXN2 expr inh -35%, TGFb inhibitor -10%, S2 tox inactive, GLP1R ag 22%, HepG2 tox-1 -55%, TGFb CAGA inh -14%, HepG2 tox-2 23µM*, CCL64 TGFb inh inconclusive and TGFb COP inh 52%.
`O=C1Cc2c([nH]c3ccc(Br)cc23)-c2ccccc2N1` gave GLP1R inv ag 8%, ATXN2 expr inh 59%, TGFb inhibitor 2.8µM*, S2 tox inconclusive, GLP1R ag -8%, HepG2 tox-1 -9%, TGFb CAGA inh 0.92µM*, HepG2 tox-2 3.7µM*, CCL64 TGFb inh 2.9µM* and TGFb COP inh 28%.
Cc1ccc(-n2nnnc2Sc2ccc(S(=O)(=O)NCCN(C)C)cc2[N+](=O)[O-])cc1 was read as GLP1R inv ag inconclusive, ATXN2 expr inh inconclusive, TGFb inhibitor 1.6µM*, S2 tox inconclusive, GLP1R ag -45%, HepG2 tox-1 8.9µM*, TGFb CAGA inh 7.3µM*, HepG2 tox-2 21µM*, CCL64 TGFb inh 5.8µM* and TGFb COP inh inconclusive.
`COc1cccc(NC(=O)Cn2cc(C(=O)C3CCCCC3)c3ccccc32)c1` gave GLP1R inv ag inconclusive, ATXN2 expr inh inconclusive, TGFb inhibitor inconclusive and HepG2 tox-1 -28%.
CCOc1ccc(CCNC(=O)c2ccc(-c3nc(CSc4ccccc4)c(C)o3)cc2)cc1 was read as GLP1R inv ag 7%, ATXN2 expr inh -4%, TGFb inhibitor 1%, S2 tox inactive and HepG2 tox-1 -6%.
Screening Cc1ccc2nc(SCC(=O)Nc3cc(C(F)(F)F)ccc3N3CCOCC3)[nH]c2c1 returned GLP1R inv ag 1.3µM*, ATXN2 expr inh -20%, TGFb inhibitor 10µM*, S2 tox inconclusive, GLP1R ag 17%, HepG2 tox-1 -20%, TGFb CAGA inh 1.8µM*, HepG2 tox-2 -9%, CCL64 TGFb inh 0.73µM* and TGFb COP inh -19%.
For O=C(COc1ccc(Br)cc1Cl)NC1CCCCC1 the results were GLP1R inv ag 12%, ATXN2 expr inh 54%, TGFb inhibitor inconclusive, S2 tox inactive, GLP1R ag 0% and HepG2 tox-1 -56%.
`O=C(Nc1ccn(CCCN2CCN(c3ccccc3)CC2)c(=O)n1)OCc1ccccc1` gave GLP1R inv ag 5%, ATXN2 expr inh -29%, TGFb inhibitor -17%, S2 tox inconclusive, GLP1R ag 6% and HepG2 tox-1 -25%.
O=C(NC(Cc1c[nH]c2ccccc12)C(=O)Nc1ccc(F)c([N+](=O)[O-])c1)c1cccs1 (stereo not drawn) was read as GLP1R inv ag inconclusive, ATXN2 expr inh -37%, TGFb inhibitor 0%, S2 tox inconclusive, GLP1R ag -20% and HepG2 tox-1 11%.
For CC(=O)NC1=CC(=O)c2nonc2C1=O the results were TGFb inhibitor inconclusive and HepG2 tox-1 -96%.
`CCc1ccc(-n2c(SCC(=O)NC(C)CC)nc3n[nH]c(C)c3c2=N)cc1` (stereo not drawn) gave GLP1R inv ag -8%, TGFb inhibitor inconclusive and HepG2 tox-1 -14%.
O=C1/C(=C/c2ccccc2[N+](=O)[O-])COc2ccccc21 was read as GLP1R inv ag inconclusive, ATXN2 expr inh 21µM*, TGFb inhibitor 7.9µM*, S2 tox 24µM*, GLP1R ag -7%, HepG2 tox-1 -23%, TGFb CAGA inh 2.1µM*, HepG2 tox-2 10µM*, CCL64 TGFb inh 2.3µM* and TGFb COP inh 4%.
For O=[N+]([O-])c1cccc2c(N3CCCC3)ccnc12 the results were GLP1R inv ag -15%, ATXN2 expr inh inconclusive, TGFb inhibitor 7.1µM*, S2 tox inactive, GLP1R ag 1%, HepG2 tox-1 5.6µM*, TGFb CAGA inh 7.3µM*, HepG2 tox-2 16µM*, CCL64 TGFb inh inconclusive and TGFb COP inh inconclusive.
`CC(C)NC(=O)CN1C(=O)c2ccccc2S1(=O)=O` gave GLP1R inv ag 22%[7.66 µM], ATXN2 expr inh -5%, TGFb inhibitor -1%, S2 tox inactive, GLP1R ag 5% and HepG2 tox-1 3%.
O=S(=O)(c1ccc(Br)cc1)N1CCN(c2nc(-c3cccs3)nc3ccccc23)CC1 was read as TGFb inhibitor 12% and HepG2 tox-1 10%.

Screening results deposited in PubChem BioAssay by National Center for Advancing Translational Sciences (NCATS).
